# PubChem BioAssay (NCI)
# This is part of a sample that, as a whole, favours compounds with a hit. Of some 83,000 tested, about 20% had one in any assay.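 Results are percent growth after 48 hours of single-concentration exposure. 100 means growth as in untreated cells, lower positive values show inhibition; negative values down to -100 show cell death.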 Unmarked numbers belong to inactive results. Activity calls are given as the source filed them. How the source made its calls: active means growth percent below 10; inactive means the rest.
# Key:
# Assay in all cases: NCI-60 one-dose screen, 48 h (100 = growth as untreated, 0 = no growth, -100 = all killed)
# [1] = test system: BT-549 breast; conditions: 10 µM unless noted
# [2] = test system: MDA-MB-435 melanoma; conditions: 10 µM unless noted
# [3] = test system: SW-620 colon; conditions: 10 µM unless noted
# [4] = test system: MCF7 breast; conditions: 10 µM
# [5] = test system: HCT-116 colon; conditions: 10 µM unless noted
# [6] = test system: HCC-2998 colon; conditions: 10 µM unless noted
# [7] = test system: KM12 colon; conditions: 10 µM unless noted
Structure (SMILES),growth [1],growth [2],growth [3],growth [4],growth [5],growth [6],growth [7]
COc1cc2nc(-c3cccc4cccnc34)nc(NC3CCN(Cc4ccccc4)CC3)c2cc1OC,-65% (active),-93.3% (active),-74.8% (active),-77.2% (active),-63.7% (active),-91% (active),-76% (active)
Oc1c(CN2CCN(c3ccccc3F)CC2)cc(Br)c2cccnc12,-53.8% (active),-48.3% (active),-13.5% (active),9.33% (active),-36.4% (active),30.7%,0.135% (active)
CC(C)c1ccc(S(=O)(=O)NC(=O)NC2CCCC2)cc1,100%,100%,97.9%,93.2%,97.5%,108%,103%
c1ccc2cc3c(Nc4ccc(N5CCOCC5)cc4)ccnc3cc2c1,99.3%,95.6%,101%,84%,90.2%,109%,102%
COc1cc(C(C)n2cc(-c3ccccc3)nn2)ccc1OC1CCCC1 (stereo not given),69.1%,65.4%,74.7%,48.1%,52.3%,70.4%,71.8%
Cc1c(-c2noc(-c3ccc([N+](=O)[O-])cc3)n2)no[n+]1[O-],95.7%,106%,97.5%,55.2%,87.5%,102%,92.2%
CCOc1cccc(/C=N/NC(=O)C(=O)Nc2cccc(C(F)(F)F)c2)c1O,45.4%,49.6%,32%,11.8%,32%,5.43% (active),27.8%
COc1ccc(C2Nc3nc(OC)n(C)c(=O)c3N=C3c4ccccc4C(=O)C32)cc1 (stereo not given),86.3%,78.5%,90%,74.5%,95.4%,103%,75%
COc1ccc(-c2nsc3c2NC(=O)CC3c2cccc(OC)c2)cc1 (stereo not given),39.6%,-30.6% (active),27.2%,18.3%,29%,57.4%,36.2%
CC1=C(C(=O)OCC2CCN(C(=O)OC(C)(C)C)CC2)[C@H](c2cccc(C#N)c2)C2=C(CC(C)(C)CC2=O)N1,65%,50.3%,37.2%,40.8%,26.9%,70.8%,42.4%
COc1ccc(N)c(-c2cc3c(c4c2[nH]c2ccc(OC)cc24)CCCC3)c1,74.6%,93.6%,83.3%,69.1%,58.4%,104%,80.2%
NCCOc1ncccc1/C=C1\c2ccccc2-c2ccc(F)cc21,82.4%,60.7%,14.7%,14.9%,15%,18.3%,8.88% (active)
CCOC(=O)c1sc(-c2ccc(OS(=O)(=O)C[C@]34CCC(CC3=O)C4(C)C)c(C=O)c2)nc1C,-13.5% (active),7.61% (active),10.5%,2% (active),5.89% (active),66.4%,7.78% (active)
C#CCn1cc(C=C2C(=O)NC(=O)NC2=O)c2cc(Cl)ccc21,64.6%,88.3%,97.7%,72.4%,71.5%,95.6%,85.6%
CCN1C(=O)N(CC)C2Nn3c(s/c(=C4\C(=O)N(C(C)C)c5ccccc54)c3=O)=NC21 (stereo not given),27.7%,1.02% (active),32.4%,9% (active),6.5% (active),34.6%,28.5%
O=C(c1nc2ccccc2[nH]1)C1C(c2cccc([N+](=O)[O-])c2)C2CC3CCCCC3N2[C@@]12C(=O)Nc1cc(Cl)ccc12 (stereo not given in full),52.9%,35.8%,37.9%,16.3%,13%,23.9%,32.5%
COc1ccc(-c2cn[nH]c2-c2cc(OC)c(OC)c(OC)c2)cc1OCc1ccccc1,60%,-61.8% (active),26.6%,17.2%,17.6%,34.8%,14.7%
CCN1C(=O)N(CC)C2C1NC(=S)N2/N=C/C=C/c1ccccc1OC (stereo not given),-5.67% (active),-20.9% (active),23.6%,17.8%,2.3% (active),12.4%,15.6%
CCOC(=O)CSc1c(-c2ccccc2)c2cc(Cl)ccc2[nH]c1=O,103%,99.8%,102%,93.3%,92.1%,103%,98.1%
COc1ccc(-n2c(C(O)c3ccccc3)nn(CN3CCOCC3)c2=S)cc1 (stereo not given),108%,106%,87%,105%,105%,106%,99.8%
O=Cc1c(OCc2cnnn2CC(=O)Nc2ccc(Cl)cc2)ccc2ccccc12,90.4%,104%,99.2%,81.5%,104%,111%,101%
COc1cc(/C=C/C(=O)c2ccc(Nc3nc(NCCO)nc(N4CCOCC4)n3)cc2)cc(OC)c1OC,33.5%,10.1%,7.8% (active),3.22% (active),9.47% (active),20%,7.4% (active)
CC(=S)NC(=O)C(=O)/C=C1/NC(=O)C(=O)S1,106%,106%,106%,104%,114%,108%,107%
COc1ccc(OC)c(N(CCN2C(=O)c3ccccc3C2=O)C(=O)CCl)c1,92.4%,81.5%,96.4%,78.8%,89%,111%,-11.3% (active)
COc1ccc(-c2nocc2-c2cccs2)cc1,105%,101%,99.4%,97.3%,103%,118%,104%

Structure (SMILES),growth [1],growth [2],growth [3],growth [4],growth [5],growth [6],growth [7]
CCN1CCN(c2cc(C)c3cc(NC(=O)c4ccc(OC)c(OC)c4)ccc3n2)CC1,42.3%,-42% (active),16.7%,17.9%,26.3%,81.9%,26.2%
CN1C(=O)N(C)C2(c3ccccc3)n3c(s/c(=C\c4ccccc4)c3=O)=NNC12c1ccccc1 (stereo not given),105%,98.1%,88.6%,85.6%,88.3%,110%,88.2%
Nc1nc2c(ncn2[C@@H]2O[C@H](CS)[C@@H](O)[C@H]2O)c(=O)[nH]1,100%,99.8%,96%,101%,102%,104%,101%
COc1cc(C=C2C(=O)N(C)C(=O)N(C)C2=O)cc(CN2CCCCC2)c1O,101%,103%,104%,92.5%,100%,103%,103%
COc1ccc(C(=O)C2CC2c2ccc(Cl)cc2)cc1 (stereo not given),57.3%,95.6%,102%,103%,77.1%,98.8%,68.7%
COc1cc(C(C)n2cc(-c3ccccc3)nn2)ccc1OC1CCCCC1 (stereo not given),69.3%,68.1%,75.5%,49.8%,42.5%,81.4%,77.9%
Cc1[nH]c2ccccc2c(=O)c1CC=C(Cl)Cl,135%,47.5%,10.5%,-88.7% (active),-65.6% (active),59.3%,18.2%
CC(=O)c1ccc(Nc2nc(NCCO)nc(Nc3ccc(Cl)cc3)n2)cc1,97.3%,59.4%,94.5%,69.1%,98.4%,105%,90.8%
Cn1cc(-c2ccc3ncc(-c4ccc(CC(=O)Nc5cc(C(C)(C)C)no5)cc4)nc3c2)cn1,55.4%,28.8%,48.3%,30.2%,24.4%,60.2%,6.86% (active)
O=c1c(-c2nc3ccccc3[nH]2)cc2ccccc2n1Cc1cn(Cc2ccc(F)cc2)nn1,22.4%,-37% (active),22.1%,14.5%,-13.5% (active),-14.5% (active),9.74% (active)
O=C(NC1CCCCC1)C(c1cccs1)N(CCc1ccccc1)C(=O)c1ccco1 (stereo not given),103%,104%,96.1%,88.3%,82.9%,105%,98%
COc1ccc2oc(=O)cc(Cn3cc(Cn4cnc5c4c(=O)n(C)c(=O)n5C)nn3)c2c1,105%,108%,105%,92.1%,102%,95.9%,105%
COC(=O)[C@H]1CCCN1C(=O)[C@H]1CCCN1C(=O)[C@H](Cc1c[nH]c2ccccc12)NC(=S)Nc1cc(C(F)(F)F)cc(C(F)(F)F)c1,97.4%,45.4%,70.4%,32.5%,41%,16.1%,36.4%
O=c1nc2sc3nc4ccccc4cc3cc-2s1,112%,117%,107%,98.1%,102%,106%,129%
CCOC(=O)C1(Cc2ccccc2)CCN(Cc2cccc(OC)c2O)CC1,50.4%,20.1%,20.9%,13.9%,21%,11.9%,22.2%
O=C1/C(=C\c2ccc[nH]2)c2ccccc2N1c1ccccc1,78.9%,108%,97%,19.5%,95.1%,93.6%,95.7%
CN(C)c1ccc(/C=C/c2ccnc3c(O)cccc23)cc1,17.8%,18.6%,21.6%,18.2%,18.6%,55.7%,16.2%
O=C(/C=C/c1ccc(Cl)cc1)c1ccc(Nc2nc(NCCO)nc(N3CCOCC3)n2)cc1,85%,77.9%,50.4%,9.73% (active),18.6%,99%,28.5%
Cn1c(/C=C(\C#N)c2cccc(C(F)(F)F)c2)nc2c(N3CCOCC3)nc(Cl)nc21,-13.1% (active),-91.5% (active),-68.8% (active),-54.1% (active),-85.5% (active),14%,19.1%
N#CC(C#N)=Cc1c(-c2ccccc2)[nH]c2ccccc12,56%,7.52% (active),21.1%,15.7%,30.4%,50.7%,27.4%
NS(=O)(=O)c1ccc(CCN=C=S)cc1,63.8%,27.9%,-22.9% (active),2.99% (active),0.727% (active),81.1%,8.37% (active)
COc1ccc(Cn2cc(Cn3cc(C=C4C(=O)NC(=O)NC4=O)c4ccccc43)nn2)cc1,99.5%,90.8%,85.9%,75.8%,80.1%,109%,93%
COc1cc(-c2c3c(c(Br)n2Cc2ccccc2)-c2nc(N)sc2CC3)cc(OC)c1OC,94.1%,35.8%,74.9%,61.4%,69.2%,96.3%,88.6%
O=C(CSc1ncccc1C(=O)O)Nc1ccc(Oc2ccccc2)cc1,97.8%,105%,91.9%,91.5%,96.9%,102%,110%
CC(=O)n1cc(-c2c[nH]c3ccccc23)c(-c2ccc(Cl)cc2)n1,76.8%,88.5%,89%,71.5%,61.7%,109%,84.8%
